From the supplement of paper PMC10515830

What was measured:
Details in all cases: 10 µM; exposure time 6 h
[1] = tested on: Danio rerio larvae (5 dpf); assay: difference in excitability vs DMSO (percentage points); higher = more excitable than DMSO
Summary of the method: (§1)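 In 96-well plates, 48 wild-type zebrafish larvae aged 5 dpf per compound received 100 µL egg water with library compound at 10 µM final for 6 h. Three hours into this, a 3-h programme of moving lines and 100 ms, 400Hz tones ran at 28.5 ℃ while plates were photographed every 6 s. Z-LaP Tracker scored the behaviours, and each is given as the compound mean minus the vehicle control mean in percentage points.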

[2] = tested on: Danio rerio larvae (5 dpf); assay: difference in startle response vs DMSO (percentage points); higher = stronger startle than DMSO
Summary of the method: as §1

[3] = tested on: Danio rerio larvae (5 dpf); assay: difference in activity during first hour vs DMSO (percentage points); higher = more activity than DMSO
Summary of the method: as §1

[4] = tested on: Danio rerio larvae (5 dpf); assay: difference in habituation to acoustic stimuli vs DMSO (percentage points); higher = more habituation than DMSO
Summary of the method: as §1

[5] = tested on: Danio rerio larvae (5 dpf); assay: difference in combined optomotor response to red, green and blue moving lines vs DMSO (percentage points); higher = stronger optomotor response than DMSO
Summary of the method: as §1

SMILES	difference in excitability [1]	difference in startle response [2]	difference in activity during first hour [3]	difference in habituation to acoustic stimuli [4]	difference [5]
C=C1CCN([C@H](C)[C@](O)(Cn2cncn2)c2ccc(F)cc2F)CC1 [Efinaconazole]	14.8	-1.57	-5.8	-7.46	1.58
Cc1ncc([N+](=O)[O-])n1CCO [Metronidazole]	5.42	1.25	-3.64	-2.4	7.32
CC(C)(C(=O)c1cccnc1)c1cccnc1 [Metyrapone]	1.48	5.62	-0.661	1.75	4.5
CCC1(C)CC(=O)NC1=O (stereo not given) [Ethosuximide]	2.89	4.52	-3.89	4.09	0.956
Nc1ncn([C@H]2C[C@H](O)[C@@H](CO)O2)c(=O)n1 [Decitabine]	-2.79	-4.56	-0.853	0.137	4.38
CC(=O)OCC[N+](C)(C)C [Acetylcholine (chloride)]	5.65	0.34	-8.36	2.23	-4.37
NS(=O)(=O)c1cc2c(cc1Cl)NCNS2(=O)=O [Hydrochlorothiazide]	-7.7	3.06	2.42	1.66	2
Cc1cnc(NC(=O)C2=C(O)c3ccccc3S(=O)(=O)N2C)s1 [Meloxicam]	5.53	6.51	-3.33	3.11	4.63
Nc1nc(=S)c2[nH]cnc2[nH]1 [6-Thioguanine]	2.87	-3.35	1.36	0.958	6.09
CCOCCn1c(N2CCCN(C)CC2)nc2ccccc21 [Emedastine (fumarate)]	5.25	8.02	5.05	0.658	-3.97
COc1ccccc1OCCNCC(O)COc1cccc2[nH]c3ccccc3c12 (stereo not given) [Carvedilol]	21.2	2.07	-3.13	0.913	3.65
